According to PubChem BioAssay AID652115 (Broad Institute, 2013):
“And” between values parts separate entries of the source, which are not always exact repeats. Equal values may be shown once. In all, about 330,000 compounds went through this assay and about 3,800 (1.2%) were called active. Cut-off read from the data, not from the text of the source: active = inhibition above about 15%; inconclusive = no clear call, values can overlap the other calls; inactive = below that. Shown is part of a subset that was picked to be rich in actives.

Target: NAD-dependent protein deacylase sirtuin-5, mitochondrial (Homo sapiens) (UniProt Q9NXA8)
Sequence (Q9NXA8 whole entry, looked up): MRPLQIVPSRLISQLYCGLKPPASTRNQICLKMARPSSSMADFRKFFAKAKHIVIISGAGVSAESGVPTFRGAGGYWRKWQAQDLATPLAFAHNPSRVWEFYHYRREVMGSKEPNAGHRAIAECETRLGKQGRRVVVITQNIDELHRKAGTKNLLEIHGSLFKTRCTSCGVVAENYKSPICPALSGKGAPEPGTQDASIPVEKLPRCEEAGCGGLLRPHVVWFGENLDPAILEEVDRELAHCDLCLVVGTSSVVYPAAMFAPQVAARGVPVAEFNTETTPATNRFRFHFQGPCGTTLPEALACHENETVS
Assay: blockers of sirtuin-5 deacylase activity – biochemical, fluorescence imaging, single point, set 5, primary screen (AID 652115)
Settings: Purified SirT5, succinyl-peptide AMC, trypsin-coupled fluorescence; at 15 µM; stronger effect = higher value

inhibition, active:
O=C(Cc1ccncc1)N[C@H]1CC[C@H](CCn2cc(-c3ccccc3F)nn2)O[C@@H]1CO 25.2%
CCOC(=O)c1c(NC(=S)Nc2ccccc2C)sc2c1CCC2 22.8%
CC(C)CC#Cc1ccc2c(c1)O[C@@H](CN(C)C(=O)Nc1ccccc1F)[C@@H](C)CN([C@@H](C)CO)S2(=O)=O 18.7%
O=[N+]([O-])c1ccc2oc(-c3cccc(O)c3)nc2c1 18.3%
C=CC1=C(C(=O)O)N2C(=O)[C@@H](NC(=O)/C(=N/OCC(=O)O)c3csc(N)n3)[C@H]2SC1 30.9%
NC(=O)Cn1c(=O)oc2ccccc21 23.1%
Cc1nn(-c2ccccc2)c2c1c(C)c(CCC(=O)NCC1CCCO1)c(=O)n2C (stereo not drawn) 39.7%
COc1cccc(OCC(=O)Nc2ccccc2C(N)=O)c1 29.5%
COc1ccc(C(=O)OCC(=O)c2ccc(C)c(S(=O)(=O)N3CCOCC3)c2)cc1OC 25.2%
Cc1ccc(S(=O)(=O)N(C)C[C@H]2Oc3ccc(NC(=O)Cc4cn(C)c5ccccc45)cc3CC(=O)N([C@@H](C)CO)C[C@H]2C)cc1 16.9%
CC(C)NC(=O)Nc1cccc2c1O[C@H](CN(C)S(=O)(=O)c1cccs1)[C@@H](C)CN([C@H](C)CO)C2=O 23.7%
CCN(CC(=O)NC1CCS(=O)(=O)C1)S(=O)(=O)c1ccccc1 (stereo not drawn) 20.8%
COc1ccc(-c2ocnc2C(=O)Nc2ccc3c(c2)CCC3)cc1 22.1%
CCN(CCn1cccn1)C(=O)CC1C(=O)NCCN1Cc1cccc(OC)c1OC (stereo not drawn) 16.5%
O=C(C[C@H]1C[C@H]2c3cc(NC(=O)C4CCC4)ccc3O[C@H]2[C@@H](CO)O1)NCc1ccc(Cl)cc1 0.855%
O=C(NC(c1ccc(Cl)cc1)c1cnccn1)C1CCN(Cc2ccc(Cl)cc2)CC1 (stereo not drawn) 18.2%

inhibition, inactive:
C[C@H](CO)N1C[C@H](C)[C@@H](CN(C)S(=O)(=O)c2cccc(F)c2)Oc2cc(C#CCN(C)C)ccc2S1(=O)=O 0.005%
O=C(O)C[C@@H]1C[C@@H]2c3cc(NC(=O)Nc4ccccc4)ccc3O[C@@H]2[C@H](CO)O1 -3.63%
CO[C@@H]1CN(C)C(=O)c2cc(NC(=O)C3CCC3)ccc2OC[C@H](C)N(Cc2nccs2)C[C@H]1C -1.69%
COc1ccccc1CN(C)C(=O)c1cc2ccccc2o1 -1.39%
COc1ccc(C2C3=C(CCCC3=O)N(CC(=O)O)C3=C2C(=O)CCC3)cc1 -6.31%
COc1cccc(CNc2nc(NCc3cccs3)nc3ccsc23)c1 -1.12%
CC(=O)N[C@@H]1CC[C@@H](CCNC(=O)C2CC2)O[C@H]1CO -0.463%
COc1cccc(/C=C2\SC(=S)N(CCCC(=O)N3CCOCC3)C2=O)c1 -0.302%
Cc1ccccc1-c1ccc(C2[C@@H]3CN(C(=O)C4CCCCC4)C[C@H]2N3)cc1 (stereo partly drawn) -6.18% and -1.65%
CCCC#Cc1cnc2c(c1)C(=O)N([C@H](C)CO)C[C@H](C)[C@@H](CN(C)C(=O)c1cccnc1)O2 -3.74%
O=S1(=O)CC(N2CCN(CCO)CC2)CN1Cc1cn(Cc2cccc(Cl)c2)nn1 (stereo not drawn) -5.71%
CO[C@@H]1CN(C)C(=O)c2ccc(NC(=O)C3CCCCC3)cc2OC[C@@H](C)N(Cc2nccs2)C[C@@H]1C 3.01%
COc1ccc2c3c(n(C)c2c1)[C@@H](CO)NCC31CCN(CC2CCCC2)CC1 -0.874%
Cc1ccc(S(=O)(=O)N(C)C[C@@H]2Oc3ccc(NC(=O)Cc4cn(C)c5ccccc45)cc3C(=O)N([C@@H](C)CO)C[C@@H]2C)cc1 4.27%
COc1ccc(CN(C)C[C@H]2Oc3c(NS(=O)(=O)c4ccc(C)cc4)cccc3C(=O)N([C@@H](C)CO)C[C@@H]2C)cc1 -2.22%
C[C@H]1CN([C@@H](C)CO)C(=O)c2cc(-c3ccccc3F)cnc2O[C@@H]1CN(C)C -1.72%
CCNC(=O)[C@@H]1[C@@H](CO)[C@@H]2Cn3c(ccc(C4=CCCC4)c3=O)[C@H]1N2Cc1ccccc1 -12.8%
CN(C)CC(=O)N[C@@H]1C[C@@H]2O[C@H](CO)CC[C@@H]2O[C@@H]1CCc1ccc(C#Cc2ccccc2)cc1 -2.33%
C/C=C/c1ccc(C2[C@H]3CNC[C@@H]2N3Cc2cccc(OC)c2)cc1 (stereo partly drawn) -2.37% and 0.748%
C[C@H]1CN([C@@H](C)CO)C(=O)c2cc(-c3cccc(F)c3)cnc2O[C@@H]1CN(C)S(C)(=O)=O 0.285% and -8.78%
C[C@@H]1CN([C@H](C)CO)C(=O)c2cc(NS(=O)(=O)c3cccs3)ccc2O[C@@H](C)CCCCO[C@H]1CN(C)Cc1ccc(C(F)(F)F)cc1 13.1%
Cc1ccc(S(=O)(=O)N[C@@H]2CC[C@@H](CC(=O)O)O[C@@H]2CO)cc1 1%
COCC#Cc1ccc2c(c1)O[C@@H](CN(C)C(=O)Nc1ccccc1F)[C@H](C)CN([C@H](C)CO)S2(=O)=O 3.15%
COCC(=O)N1CC(=O)N2[C@H](C1)[C@H](c1ccc(C#CC3CCCCC3)cc1)[C@@H]2CO -2.8%
CCNC(=O)[C@H]1[C@H](CO)[C@H]2Cn3c(ccc(-c4cccc(OC)c4)c3=O)[C@H]2N1Cc1nccs1 -15.5%
CCCNC(=O)C[C@H]1CC[C@H]2[C@@H](COC[C@@H](O)CN2C(=O)Nc2ccc(Cl)c(Cl)c2)O1 3.46%
CCCNC(=O)C[C@H]1C[C@@H]2c3cc(NC(=O)NC4CCCC4)ccc3O[C@@H]2[C@@H](CO)O1 -4.3%
COc1ccccc1NC(=O)N1CCCCN2[C@H](CO)[C@H](c3ccc(C#CC4CC4)cc3)[C@@H]2C1 0.625%
COc1ccc(C2NC(=O)N(C)C(C)=C2[N+](=O)[O-])cc1 (stereo not drawn) 2.48%
COCC(=O)N(C)C[C@H]1Oc2cc(C#CC(C)C)ccc2S(=O)(=O)N([C@H](C)CO)C[C@@H]1C 3.27%
O=S(=O)(c1ccc(F)cc1)N1CC[C@@H]2[C@@H](CO)Nc3ccc(-c4ccccc4F)cc3[C@@H]21 7.3%
Cc1cccnc1NC(=O)Cn1c(=O)oc2ccccc21 -0.084%
COc1ccc(NC(=O)CSc2ccc(-c3ccco3)nn2)c(OC)c1 -1.12%
COc1ccc(Cl)cc1NC(=O)COc1ccc2c(c1)OCO2 -11.6%
C[C@@H]1CN([C@@H](C)CO)C(=O)c2cc(-c3ccc(C#N)cc3)cnc2O[C@@H]1CN(C)Cc1cccnc1 -2.7%
Nc1[nH]c(C(=O)c2ccccc2)c(-c2ccc(Cl)cc2Cl)c1C(=O)c1ccccc1 1.08%
CCCNC(=O)N[C@@H]1C=C[C@H](CC(=O)NC2CCC2)O[C@H]1CO -0.778%
O=C(N[C@H]1C=C[C@@H](CC(=O)N2CCN(c3ccccc3)CC2)O[C@@H]1CO)c1ccncc1 -0.959%
C[C@@H]1CN([C@@H](C)CO)C(=O)c2cc(NC(=O)Nc3ccc(C(F)(F)F)cc3)ccc2O[C@@H](C)CCCCO[C@@H]1CN(C)C(=O)Nc1cccc2ccccc12 -1.14%
O=C(C[C@H]1CC[C@@H]2[C@H](COC[C@H](O)CN2S(=O)(=O)c2ccccc2)O1)N1CCOCC1 -0.872%
CO[C@H]1CN(C)C(=O)c2ccc(NC(=O)Nc3ccc(Cl)cc3)cc2OC[C@H](C)N(C(=O)Nc2c(C)noc2C)C[C@@H]1C -0.008%
Cc1cccc(OCCC(=O)Nc2ccccc2C(N)=O)c1 -1.74%
Cc1cc(C(=O)Nc2nnc(C3CC3)s2)c(C)s1 -4.14%
Cc1ccnc(NC(=O)c2ccc(Cl)c([N+](=O)[O-])c2)c1 -6.51%
O=C(C[C@@H]1CC[C@H](NC(=O)c2ccncc2)[C@@H](CO)O1)Nc1ccc(-c2ccccc2)cc1 -3.04%
CC(C)NC(=O)Nc1ccc2c(c1)C(=O)N([C@H](C)CO)C[C@H](C)[C@@H](CN(C)C)OCCCC[C@H](C)O2 0.043%
COc1ccccc1-c1cn(CC[C@@H]2CC[C@@H](NC(=O)c3ccccc3F)[C@H](CO)O2)nn1 -1.68%
O=C(C[C@@H]1CC[C@H]2[C@@H](COC[C@@H](O)CN2S(=O)(=O)c2cccc(Cl)c2)O1)N1CCCCC1 1.52%
COc1ccc(CN(C)C[C@H]2Oc3ccc(NC(=O)Cc4ccccc4)cc3CC(=O)N([C@@H](C)CO)C[C@@H]2C)cc1 3.47%
COc1cccc(-c2ccc([C@H]3[C@H]4CN(C(=O)NC(C)C)CC(=O)N4[C@H]3CO)cc2)c1 1.38%
COc1ccccc1S(=O)(=O)N1CC[C@@H]2[C@H]1c1cc(-c3ccccc3)ccc1N[C@@H]2CO 2.02%
N#Cc1c(N2CCCCC2)nc(N)c2c(N)nc(SCC(=O)O)cc12 7.29%
O=C(C[C@@H]1C[C@@H]2c3cc(NC(=O)Nc4ccc(F)cc4)ccc3O[C@@H]2[C@H](CO)O1)NCC(F)(F)F -3.74%
COc1cccc(C#Cc2ccc3c(c2)[C@H]2[C@H](CCN2C(=O)CC2CC2)[C@H](CO)N3)c1 0.183%
CO[C@H]1CN(C)C(=O)c2ccc(NC(=O)CC(F)(F)F)cc2OC[C@@H](C)N(C(=O)c2ccccc2F)C[C@@H]1C 4.25%
C[C@@H]1CN([C@@H](C)CO)C(=O)c2cc(NS(C)(=O)=O)ccc2O[C@@H](C)CCCCO[C@@H]1CN(C)C(=O)c1ccccc1 0.623%
CC=Cc1ccc2n(c1=O)C[C@H]1[C@H](CO)[C@@H](C(=O)N3CCCCC3)N(Cc3ccccn3)[C@@H]21 (mixture of isomers) 3.91%
